# Compounds with a hit are over-represented: about 1.3% of the library has one in this group of screens.
# PriA SSB inh – inhibitors of Klebsiella pneumoniae PriA binding to SSB C-terminal tail; AlphaScreen SSBct-PriA binding, biotinylated peptide; 430,000 tested, 0.6% active; inhibition, % at 33 µM; in the data active = inhibition mostly above about 37%, no sharp cut-off; inactive = mostly below about 20%;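 also: plate controls were negative control peptide for no effect and reference peptide for full effect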
# TcdB GH inh – blocks C. difficile toxin B glycohydrolase activity; inhibition, % at 9.99 µM; 350,000 tested, 0.24% active; P18177; TcdB glycohydrolase enzymatic assay, plate reader; in the data active = inhibition above about 10%
# Target sequence (P18177 whole entry, looked up): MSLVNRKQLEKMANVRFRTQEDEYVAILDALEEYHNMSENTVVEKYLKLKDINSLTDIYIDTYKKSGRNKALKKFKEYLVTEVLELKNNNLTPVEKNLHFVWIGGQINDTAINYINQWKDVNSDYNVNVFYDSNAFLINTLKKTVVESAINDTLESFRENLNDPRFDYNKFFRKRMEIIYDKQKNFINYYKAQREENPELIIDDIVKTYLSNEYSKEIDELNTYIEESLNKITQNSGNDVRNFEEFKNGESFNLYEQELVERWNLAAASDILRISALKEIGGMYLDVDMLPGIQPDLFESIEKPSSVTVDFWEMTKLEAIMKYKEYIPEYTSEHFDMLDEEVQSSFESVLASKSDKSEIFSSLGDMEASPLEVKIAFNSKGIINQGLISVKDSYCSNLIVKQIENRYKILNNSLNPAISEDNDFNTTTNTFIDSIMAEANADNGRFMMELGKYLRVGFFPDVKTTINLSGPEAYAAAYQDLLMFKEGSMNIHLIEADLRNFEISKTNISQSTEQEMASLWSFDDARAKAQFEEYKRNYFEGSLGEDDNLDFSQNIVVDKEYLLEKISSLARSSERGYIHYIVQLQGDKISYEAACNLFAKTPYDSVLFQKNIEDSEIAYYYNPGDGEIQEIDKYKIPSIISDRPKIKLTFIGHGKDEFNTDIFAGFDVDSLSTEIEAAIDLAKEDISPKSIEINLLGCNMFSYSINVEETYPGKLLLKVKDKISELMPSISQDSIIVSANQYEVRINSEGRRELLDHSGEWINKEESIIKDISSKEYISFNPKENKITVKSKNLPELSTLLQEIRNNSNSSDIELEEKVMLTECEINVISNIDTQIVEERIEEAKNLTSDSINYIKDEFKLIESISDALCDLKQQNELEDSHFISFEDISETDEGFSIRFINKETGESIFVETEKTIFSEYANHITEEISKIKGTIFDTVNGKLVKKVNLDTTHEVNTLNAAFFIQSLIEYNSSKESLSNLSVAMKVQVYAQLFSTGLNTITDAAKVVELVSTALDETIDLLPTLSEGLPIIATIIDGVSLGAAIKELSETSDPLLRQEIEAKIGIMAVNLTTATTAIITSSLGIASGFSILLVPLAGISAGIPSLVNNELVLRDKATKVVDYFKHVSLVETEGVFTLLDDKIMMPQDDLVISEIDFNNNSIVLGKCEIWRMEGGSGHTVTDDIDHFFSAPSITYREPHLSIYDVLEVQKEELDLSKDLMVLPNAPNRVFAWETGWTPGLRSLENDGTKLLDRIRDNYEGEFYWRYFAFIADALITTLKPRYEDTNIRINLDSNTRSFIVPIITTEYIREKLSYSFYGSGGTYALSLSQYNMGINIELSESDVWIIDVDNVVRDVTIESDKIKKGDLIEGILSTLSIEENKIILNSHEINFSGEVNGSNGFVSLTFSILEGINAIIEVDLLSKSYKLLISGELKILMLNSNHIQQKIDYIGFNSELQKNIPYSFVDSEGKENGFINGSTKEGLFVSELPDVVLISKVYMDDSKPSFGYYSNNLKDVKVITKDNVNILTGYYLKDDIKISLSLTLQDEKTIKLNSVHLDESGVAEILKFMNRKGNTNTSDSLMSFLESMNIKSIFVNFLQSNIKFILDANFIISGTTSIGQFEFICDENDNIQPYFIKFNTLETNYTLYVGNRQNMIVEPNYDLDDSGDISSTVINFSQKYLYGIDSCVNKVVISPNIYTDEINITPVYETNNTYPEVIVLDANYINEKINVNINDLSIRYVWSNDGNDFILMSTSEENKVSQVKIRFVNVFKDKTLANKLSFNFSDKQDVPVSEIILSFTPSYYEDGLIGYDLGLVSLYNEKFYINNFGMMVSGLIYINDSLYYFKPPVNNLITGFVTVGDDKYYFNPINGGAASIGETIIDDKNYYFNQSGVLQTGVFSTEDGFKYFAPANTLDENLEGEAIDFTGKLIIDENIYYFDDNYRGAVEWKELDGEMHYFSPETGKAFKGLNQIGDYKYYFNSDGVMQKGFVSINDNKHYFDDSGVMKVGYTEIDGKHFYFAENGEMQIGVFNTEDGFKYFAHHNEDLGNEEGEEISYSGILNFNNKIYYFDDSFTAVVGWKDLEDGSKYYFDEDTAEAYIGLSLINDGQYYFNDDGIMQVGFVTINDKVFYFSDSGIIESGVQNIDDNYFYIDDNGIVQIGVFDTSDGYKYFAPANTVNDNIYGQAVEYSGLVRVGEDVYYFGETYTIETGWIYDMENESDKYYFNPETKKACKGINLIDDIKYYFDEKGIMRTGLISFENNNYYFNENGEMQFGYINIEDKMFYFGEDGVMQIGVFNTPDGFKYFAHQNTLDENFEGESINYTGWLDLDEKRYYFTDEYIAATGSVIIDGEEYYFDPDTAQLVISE
# VHR inh abs – DUSP3 (human) phosphatase inhibition. AID 1654. inhibition, % at 13.3 µM. 290,000 tested, 0.52% active. recombinant VHR phosphatase, pNPP absorbance. P51452; in the data active = inhibition above about 50%
# BH1578 lux ind – induces V. cholerae light production without autoinducers | V. cholerae BH1578 lux reporter, luminescence, 6 h | activation, % at 18.7 µM | 350,000 tested, 0.16% active; in the data active = activation mostly above about 9.7%, no sharp cut-off
# CCHF vOTU inh-1 – blocks the CCHF virus ovarian tumor domain protease; CCHFV vOTU protease, Pep-AMC fluorescence; 370,000 tested, 0.55% active; inhibition, % at 11.5 µM; also: 0% = vehicle wells with enzyme and 100% = no enzyme wells
# SARS 3CLpro inh – SARS-CoV 3CLpro protease inhibition. recombinant SARS-CoV 3CLpro, quenched FRET peptide cleavage. inhibition, % at 6 µM. 290,000 tested, 0.14% active; in the data active = inhibition above about 12%
# CCHF vOTU inh-2 – confirmation of CCHF virus vOTU protease inhibitors; shares compounds with CCHF vOTU inh-1; Recombinant CCHFV vOTU, Pep-AMC fluorescence; inhibition, % at 11.5 µM; 1,900 tested, 17% active
# * hit, by the source's call; i = inactive; . = no result given. Rule as the data show it, unless noted: active = inhibition above about 30%; inactive = the rest.
SMILES,PriA SSB inh,TcdB GH inh,VHR inh abs,BH1578 lux ind,CCHF vOTU inh-1,SARS 3CLpro inh,CCHF vOTU inh-2
O=C(NCC[C@H](O)c1cccs1)C(=O)Nc1ccc(OC(F)(F)F)cc1,-7,.,.,.,.,.,.
CCOC(=O)c1cnn(-c2cc(C)c3ccccc3n2)c1N=CN(C)C,3,.,.,.,.,.,.
Cc1ccc(NC(=S)N/N=C/c2ccc([N+](=O)[O-])s2)cc1,.,-1,32,0,21,-3,.
CSc1ccc(/C=N\Nc2nncn2N)cc1,.,-1,-24,i,101*,0,-7
CCSc1nnc(NC(=O)C2CCCCC2C(=O)O)s1 (stereo unspecified),5,.,-5,0,-9,-4,.
COc1cc(/C=C2/C(=O)N(c3cccc(Br)c3)N=C2C)cc(OC)c1O,3,0,63,0,92*,5,-26
COC(=O)C1=C(C)N(Cc2cccc(C(F)(F)F)c2)C(=NCc2ccc(C(F)(F)F)cc2)NC1c1ccc(C(F)(F)F)cc1 (stereo unspecified),.,1,.,.,40*,.,11
Cc1cncnc1N1CCN(C(=O)NCc2cccs2)CC1,-4,.,.,.,.,.,.
CCN1C(=O)C2(C(=C(O)c3ccc(S(=O)(=O)N(C)C)cc3)C(=O)C(=O)N2CCN(C)C)c2ccccc21 (stereo unspecified),-6,.,.,.,.,.,.
CC1CCN(c2ccc(/C=N\Nc3nncn3N)cc2[N+](=O)[O-])CC1,.,.,7,i,88*,-3,12
C=CCC[C@H](Cc1ccc(F)cc1)C(=O)OC[C@@H](Cc1c[nH]c2ccccc12)NC(=O)[C@@H](CC=C)CC(=O)N[C@@H](CO)Cc1ccccc1,-5,-3,.,4,32*,.,11
O=S(=O)(Nc1cc(Sc2cccc3cccnc23)c(O)c2ccccc12)c1ccccc1,8,1,5,.,40*,9,-3
COc1ccc(NC(=O)c2ccc(OCC3CCCO3)cc2)cc1OC (stereo unspecified),-8,2,.,-5,38*,.,-14
O=c1c(-c2nc(C3CC3)no2)cccn1Cc1c(F)cccc1Cl,8,.,.,.,.,.,.
Nc1c(Cl)ncnc1N/N=C/c1ccccn1,.,.,-1,.,2,-2,.
CC1(C)N=C(SCC(=O)Nc2cccc(C(F)(F)F)c2)c2ccccc2N1,-19,.,.,.,.,.,.
C[C@@H](NC(=O)c1nc[nH]c1C(=O)N[C@@H](CCCCNC(=O)OC(C)(C)C)C(=O)OC(C)(C)C)c1ccccc1,12,1,14,-1,35*,4,5
CC(=O)N1CCOc2ccc(S(=O)(=O)Nc3cccc(C)c3)cc21,-13,0,21,i,31*,-4,7
CCn1c(SCC(=O)Nc2ccc(Cl)cc2)nnc1C1CC1,-5,3,4,i,-3,0,.
CCC(=O)N1CCc2ccc(N)cc2C1,30,.,.,.,.,.,.
O=C(Cc1cccs1)N(Cc1cnc2ccccn12)c1ccccc1,-2,.,.,.,.,.,.
Cc1ccc(S(=O)(=O)/N=C2\C=C(Nc3cccc(C(=O)O)c3)C(=O)c3ccccc32)c(C)c1,.,2,20,i,114*,8,112*
CCc1nnc(N/N=C/c2ccc(-c3ccc([N+](=O)[O-])cc3)o2)n1N,.,0,5,0,65*,4,4
COc1ccc([C@@]2(C)NN=C3Oc4ccccc4N32)cc1,-18,.,.,.,.,.,.
Cn1nc(CNC(=O)C2CCN(S(C)(=O)=O)CC2)cc1C1CC1,-12,.,.,.,.,.,.
SMILES,PriA SSB inh,TcdB GH inh,VHR inh abs,BH1578 lux ind,CCHF vOTU inh-1,SARS 3CLpro inh,CCHF vOTU inh-2
Cc1c(C)n(Cc2ccc(-c3ccccc3C(=O)O)cc2)c2ccc(C(=O)N[C@@H](C)c3ccc([N+](=O)[O-])cc3)cc12,.,.,.,.,42*,.,9
COc1ccc(-n2[nH]c(C)cc2=O)cc1,1,.,21,0,33*,-3,-27
O=C(CSc1ccc(-c2ccccn2)nn1)NCc1ccc(F)cc1,3,0,29,i,-8,-2,.
CC(C)(C)c1ccc(/C=N/Nc2nncn2N)cc1,.,-1,5,-1,89*,0,5
O=S(=O)(/C=C/c1ccccc1)N1CCSC1c1ccsc1 (stereo unspecified),0,.,.,.,.,.,.
COc1cc2c(cc1NCc1ccccn1)oc1ccccc12,17,.,22,i,30*,8,-5
COc1cccc(NP(=O)(Oc2ccccc2Cl)Oc2ccccc2Cl)c1,-22,-2,9,-1,22,4,.
O=S(=O)(Nc1ccc(-c2ccc3nncn3n2)cc1)c1ccccc1F,-20,1,.,1,-2,.,.
CCOc1ccc(CCN2C(=O)C(=O)N([C@@H](CC(C)C)CN3CCC[C@H]3CN3C(=O)C(=O)NC[C@@H]3Cc3ccc(O)cc3)C[C@@H]2Cc2ccccc2)cc1,.,-4,.,.,30*,.,-9
CCOC(=O)c1ccc(NC(=O)CN2C(=O)CSCC2=O)cc1,-11,1,7,0,7,11,.
Cc1cc(C(=O)O)ccc1-n1c(C)cc(/C=C(/C#N)C(=O)Nc2ccccc2)c1C,-12,-2,-10,i,33*,1,-7
CC1=NN(c2cccc(Cl)c2)C(=O)C1,-4,0,3,0,44*,4,2
CCOC(=O)C1CCN(c2c([N+](=O)[O-])c(C(Cl)Cl)nn2-c2ccccc2)CC1,14,.,3,5,-4,1,.
Cc1ccc(NS(=O)(=O)c2cccc3cccnc23)c(Cl)c1,-15,-6,13,i,37*,2,-4
Cc1ccc2cc(C(c3nnnn3CC3CCCO3)N3CCc4ccccc4C3)c(=O)[nH]c2c1 (stereo unspecified),0,.,21,2,84*,1,0
COc1cccc2c1C(=O)c1c(O)c3c(c(O)c1C2=O)C[C@@](O)(C(=O)CO)C[C@@H]3O[C@H]1C[C@H](N)[C@H](O)[C@H](C)O1,33,-14,5,0,41*,-10,30*
CC(C(=O)Nc1nc(-c2ccc(F)c(F)c2)cs1)N1C(=O)C2CC=CCC2C1=O (stereo unspecified),1,0,.,i,31*,.,-8
Cc1cc(=O)[nH]c(-n2[nH]c(C)cc2=O)n1,-2,.,26,i,3,-5,.
CC(=O)c1cccc(NC(=O)/C(=C/c2ccco2)NC(=O)c2ccco2)c1,-6,0,0,1,37*,2,-1
Cc1ccc(C(=O)N/C(=C/c2cn(-c3ccccc3)nc2-c2ccccc2)C(=O)O)cc1,3,0,12,0,39*,4,1
O=C(NCCn1nc(-c2ccco2)ccc1=O)Nc1cccc(C(F)(F)F)c1,6,.,.,.,.,.,.
CNc1oc(-c2ccccc2)nc1S(=O)(=O)c1ccc(C)cc1,11,0,-11,4,30*,0,-15
Cc1cccc(NC(=O)[C@@H]2CSc3ncc(C)c(=O)n3C2)n1,0,.,.,.,.,.,.
